Reference: PubChem BioAssay AID686979 (National Center for Advancing Translational Sciences (NCATS), 2013)
The whole screen tested about 420,000 compounds, of which about 50,000 (12%) were called active. A call without a number means that no potency is given here. About 26% were inconclusive and are not listed. Many of the other results were omitted from the sample, so actives are more common in it than they were. Unmarked numbers belong to inactive results. The call rests on the fitted dose curve; in most records, active means well fitted inhibition curve with a large enough effect; inconclusive means small, poorly fitted or top-dose-only effect; inactive means flat fitted curve, though single readings scatter.

experiment: qHTS for Inhibitors of human tyrosyl-DNA phosphodiesterase 1 (TDP1): qHTS in cells in presence of CPT; conditions: chicken DT40 Tdp1-/-;hTDP1 cells + 20 nM CPT, ATP luminescence, 48 h; series mostly up to 46.2 µM; further: nearly all actives have a fitted effect of over 55% in size
How it was run: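 Cell growth measured by CellTiter-Glo luminescence after a minimum 48 h, 37 C compound exposure with 20 nM CPT in Tdp1-knockout DT40 cells stably expressing hTDP1, seeded 400/well; qHTS titration format.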
Potency means the concentration at half of the fitted maximal effect.

Row | SMILES | Potency | activity change, negative = growth inhibition
1 | CCCCc1nc2c(=O)[nH]c3ccccc3c2o1 | inactive | –
2 | Nc1ncnc2c1ncn2[C@@H]1O[C@H](C(=O)NCC(F)(F)F)[C@@H](O)[C@H]1O | inactive | –
3 | COc1ccc(Nc2cc(=O)n(-c3ccccc3)c3c2c(=O)n(C)c(=O)n3C)cc1 | inactive | –
4 | CCCNC(=O)C1(C)CCN1C(=O)Cc1ccc(-c2ccccc2)cc1 (stereo not drawn) | 16.4 µM (active) | –
5 | COc1ccc(CCNC(=O)COC(=O)Cc2cccc(F)c2)cc1 | inactive | –
6 | CCC(C(=O)Nc1ccc(C(C)C)cc1)c1ccccc1 (stereo not drawn) | inactive | –
7 | CCn1c(CNC(=O)c2cc(OC)c(OC)c(OC)c2)cc2cc(C)ccc21 | 20.6 µM (active) | –
8 | Cc1ccc(C)c(NC(=O)C2CCCN(S(=O)(=O)c3cn(C)cn3)C2)c1 (stereo not drawn) | inactive | –
9 | CCCNC(=O)C1CC(=O)N(c2ccc(OCc3ccccc3)cc2)C1 (stereo not drawn) | inactive | –
10 | O=C(NCCCn1ccnc1)C1CCCN(S(=O)(=O)c2cc(Cl)ccc2Cl)C1 (stereo not drawn) | inactive | –
11 | CC(O)CN(Cc1ccc(Cl)cc1)CC(C)O (stereo not drawn) | inactive | –
12 | CCOC(=O)C1=CCC2C(=O)N(Cc3ccccc3)C(=O)C12 (stereo not drawn) | inactive | –
13 | CCC(=O)Nc1ccc(C(=O)Nc2ccc3c(c2)C(=O)N(CC2CCCO2)C3=O)cc1 (stereo not drawn) | inactive | –
14 | O=C(C[C@H]1C[C@H](C(=O)N2CCOCC2)[C@@]2(CCC3CCCC3)c3[nH]c4ccc(Cl)cc4c3CCN2C1=O)NCc1ccco1 | 20.6 µM (active) | –
15 | N#CC1(Nc2ccc3c4c(cccc24)CC3)CCCCC1 | inactive | –
16 | CC1CCCN(C(C(=O)Nc2ccc(C(C)C)cc2)c2ccc3c(c2)OCO3)C1 (stereo not drawn) | 18.4 µM (active) | –
17 | CCC1CN(CCNC(=O)c2ccsc2)Cc2cc(OC)ccc2O1 (stereo not drawn) | – | 9.24% [at 9.04 µM]
18 | CCCN(CCC)c1c([N+](=O)[O-])c(=O)oc2ccccc12 | inactive | –
19 | COc1ccc(OC)c(CN2CCN(C(=O)CNC(=O)c3cc(C)cc(C)c3)CC2)c1 | inactive | –
20 | O=C(O)c1cccc(N=NN2CCCCCC2)c1 | inactive | –
21 | O=S(=O)(c1ccccc1)c1nc(-c2ccccc2)oc1NCCCN1CCOCC1 | inactive | –
22 | Cc1cccc(C)c1NC(=O)CNC(=O)c1ccc(N2CCOCC2)c([N+](=O)[O-])c1 | inactive | –
23 | O=C(O)c1ccc2c(=O)n3c(nc2c1)/C(=C/c1ccc(Cl)c([N+](=O)[O-])c1)CC3 | inactive | –
24 | Cc1cccc(C)c1NC(=O)CCS(=O)(=O)c1cccc2nsnc12 | inactive | –
25 | COc1ccccc1NC(=S)N1CCN(C(c2ccccc2)c2ccccc2)CC1 | 16.4 µM (active) | –
26 | COc1ccc(C23NCCN2C(=O)c2ccccc23)cc1 (stereo not drawn) | inactive | –

Row | SMILES | Potency | activity change, negative = growth inhibition
27 | C[C@H]1Cn2cnc(C(=O)N[C@@H](Cc3c[nH]c4ccccc34)C(=O)OC(C)(C)C)c2C(=O)N1 | inactive | –
28 | CC(Oc1cccc(Cl)c1)C(=O)Nc1ccc(S(=O)(=O)Nc2ncccn2)cc1 (stereo not drawn) | inactive | –
29 | O=C(CCc1ccccc1)Nc1ncc([N+](=O)[O-])s1 | 20.6 µM (active) | –
30 | C/C(N)=C(/C#N)C(=O)COC(=O)c1cc(-c2ccc(C)cc2)nc2ccccc12 | inactive | –
31 | Nc1nc(Sc2ncccc2[N+](=O)[O-])n[nH]1 | inactive | –
32 | CC(C)(C)CC(C)(C)NCC(O)COCCOc1ccc(Br)cc1 (stereo not drawn) | 5.17 µM (active) | –
33 | COc1ccc(S(=O)(=O)N2CCc3ccccc32)cc1C(=O)Nc1cc(S(C)(=O)=O)ccc1Cl | 9.2 µM (active) | –
34 | COc1cccc(OC)c1C(=O)N1CCN(Cc2ccccc2F)CC1 | inactive | –
35 | N#Cc1cccc(CN2CCC(=O)N(CCO)CC2)c1 | inactive | –
36 | CC(=O)NS(=O)(=O)c1ccc(N/C(N)=N/c2nc(C)cc(C)n2)cc1 | inactive | –
37 | CCOC(=O)c1sc(NC(=O)CSc2nnc(-c3ccco3)o2)c(C(=O)OCC)c1C | inactive | –
38 | CC(C)(C)C(=O)Nc1ccc(C(=O)N/N=C/c2ccccc2OC(=O)c2ccc(Cl)cc2Cl)cc1 | 14.6 µM (active) | –
39 | O=C(CN1CCN(S(=O)(=O)c2ccc(Cl)s2)CC1)NCc1ccc(Cl)cc1 | inactive | –
40 | CC[n+]1c(C)n(-c2ccccc2)c2ccc(NC(C)=O)cc21 | 6.51 µM (active) | –
41 | COc1ccc(CN2CC[C@H]3C=CC[C@@H](C(=O)N4CCOCC4)[C@H]3C2=O)cc1OC | inactive | –
42 | Cc1nn(CCCC(=O)NCc2ccccc2Cl)c(=O)c2nccn12 | inactive | –
43 | O=C(O)C(=Cc1ccc([N+](=O)[O-])cc1)CCc1ccccc1 | inactive | –
44 | Cc1ccccc1NC(=O)CCOc1ccccc1 | inactive | –
45 | C=CCOc1cccc(C2C(C(=O)c3ccc(C)o3)=C(O)C(=O)N2CCN2CCOCC2)c1 (stereo not drawn) | inactive | –
46 | O=C(NCc1ccccc1)C1CCCN(S(=O)(=O)c2cccs2)C1 (stereo not drawn) | inactive | –
47 | O=C(COC(=O)CCc1nc2ccccc2c(=O)[nH]1)Nc1ccc(N2CCOCC2)cc1 | inactive | –
48 | COc1cccc2cc(C(N)=O)/c(=N\NC(=O)c3ccccc3)oc12 | inactive | –
49 | C=CCOc1c(Br)cc(/C=N\n2nnnc2N)cc1OC | inactive | –
50 | CCOC(=O)c1c(NC(=O)COc2cc(C)ccc2C(C)C)sc(C)c1C | inactive | –
51 | CCOc1ccccc1NC(=O)C1=C(C)Nc2ncnn2C1c1ccc(NC(C)=O)cc1 (stereo not drawn) | inactive | –
52 | COc1cc(/C=C2\C(=N)N3N=C(CC(=O)N4CCOCC4)SC3=NC2=O)cc(OC)c1OC | inactive | –

Row | SMILES | Potency | activity change, negative = growth inhibition
53 | COc1ccccc1CNS(=O)(=O)c1ccc2c(c1)NC(=O)CS2 | inactive | –
54 | C/C(N)=C(/C#N)C(=O)COC(=O)C1=NN(c2ccccc2)C(=O)CC1 | inactive | –
55 | Cn1c(=O)c2c(-c3ccccc3Br)n(Cc3ccccc3)cc2n(C)c1=O | 20.6 µM (active) | –
56 | CCOC(=O)c1c(NC(=O)c2cc(CC)on2)sc(C(C)=O)c1C | inactive | –
57 | CCOc1cc(C)ccc1OCc1nnc(SCC(=O)Nc2cccc(C(=O)O)c2)n1-c1ccccc1 | inactive | –
58 | COc1ccc(C(=O)NC2=NCCS2)c(OC)c1 | inactive | –
59 | Fc1ccc(COc2ccc(-c3nnco3)cc2)cc1 | inactive | –
60 | CN1CCC(N(C)C(=O)c2ccc(Cl)c(S(=O)(=O)Nc3ccc(Cl)cc3)c2)CC1 | inactive | –
61 | COc1ccc(/C=N/NC(=O)c2ccncc2)cc1CN1CCCc2ccccc21 | inactive | –
62 | O=C(Nc1cccc(C(=O)O)c1)/C(=C\c1ccccc1)NC(=O)c1ccc(Br)o1 | inactive | –
63 | CCCc1nc(-c2ccccc2O)n(-c2ccccc2)n1 | inactive | –
64 | CN=C1C=C/C(=N/N=c2\ccn(O)cc2C)C=C1C | inactive | –
65 | O=[N+]([O-])c1cc(S(=O)(=O)Nc2cccc(Cl)c2)ccc1N=Nc1c(O)[nH]c2ccccc12 | 20.6 µM (active) | –
66 | COc1cc(OC)cc(C(=O)NCC(=O)N2CCCCCCC2)c1 | inactive | –
67 | O=C(NCc1cccnc1)Nc1ccccc1F | inactive | –
68 | COc1ccccc1N1CC(C(=O)NCCN2C(=O)S/C(=C\c3cccnc3)C2=O)CC1=O (stereo not drawn) | inactive | –
69 | CC(C)c1c(O)nc(SCCOc2ccc(Cl)cc2)[nH]c1=O | inactive | –
70 | CCCOc1ccc(C(=O)C(CCC(CNCC)C(=O)c2ccc(OCCC)cc2)CNCC)cc1 (stereo not drawn) | 0.651 µM (active) | –
71 | CC(=O)Nc1cccc(C(=O)OCC(=O)c2ccc3c(c2)OCO3)c1 | inactive | –
72 | COc1ccc(NC(=O)C2=NNC(=O)CC2)cc1S(=O)(=O)N1CCCCC1 | inactive | –
73 | COc1ccc(/C=C(\NC(=O)c2ccccc2)C(=O)NCCN2CCOCC2)cc1OC | inactive | –
74 | CCOC(=O)C1CCN(C(=O)COC(=O)C2CCN(S(=O)(=O)c3ccc4c(c3)OCCO4)CC2)CC1 | inactive | –
75 | O=C(CN1CCN(C(=O)c2ccco2)CC1)Nc1ccc(Cl)c(C(F)(F)F)c1 | 23.1 µM (active) | –
76 | CCCCNCCS(=O)(=O)NCc1ccccc1 | inactive | –
77 | Nc1ccc2[nH]c(=S)sc2c1 | inactive | –
78 | O=C(NCCc1ccc(Cl)cc1)C1CC(=O)N(C2CCCCC2)C1 (stereo not drawn) | inactive | –

Row | SMILES | Potency | activity change, negative = growth inhibition
79 | COc1c(C)cccc1C(=O)Nc1cc(Cl)ccc1N1CCOCC1 | inactive | –
80 | O=C(NCCN1CCOCC1)C1CCN(S(=O)(=O)c2ccccc2)CC1 | inactive | –
81 | COc1ccc(/C=C2\NC(=O)[C@@H]3Cc4ccccc4CN3C2=O)cc1 | – | -14.1% [at 9.04 µM]
82 | COc1ccc(CNC(=O)C2CCN(C(=O)c3ccccc3)CC2)cc1 | inactive | –
83 | COc1ccc2oc(C(=O)NCC(Cc3ccccc3)N(C)C)c(C)c2c1 (stereo not drawn) | inactive | –
84 | C/C(=N\NC(=O)CSc1nc2ccccc2c(=O)n1-c1ccccc1C)c1cccs1 | 23.1 µM (active) | –
85 | O=C(OCc1nc2ccccc2[nH]1)C1CCCCC1 | inactive | –
86 | CCOC(=O)[C@H]1[C@H]2COc3ccc(Br)cc3[C@@H]2N2C(=O)CN(C)C(=O)[C@@]12C | inactive | –
87 | Cc1ccc(C(=O)CSc2ccccc2C(=O)O)cc1 | inactive | –
88 | Cn1c(-c2ccc(C(F)(F)F)cc2)cc2onc(-c3ccccc3)c2c1=O | inactive | –
89 | C[C@H](CO)N1C[C@H](C)[C@@H](CN(C)C(=O)c2cccc(F)c2)Oc2cc(-c3cncnc3)ccc2S1(=O)=O | inactive | –
90 | CCC(c1nnnn1Cc1ccco1)N(CCc1ccccc1)Cc1cc2ccc(OC)cc2[nH]c1=O (stereo not drawn) | 23.1 µM (active) | –
91 | CCc1ccc(Oc2coc3cc(OC(=O)c4cc5ccccc5oc4=O)ccc3c2=O)cc1 | inactive | –
92 | CC(C)c1ccc(NC(=O)c2cc(S(=O)(=O)N3CCc4ccccc4C3)ccc2F)cc1 | inactive | –
93 | CN1CCC(=O)N([C@H](CO)Cc2ccccc2)CC1 | inactive | –
94 | CCOC(=O)CCCN1CC(O)=C(c2nc3ccccc3s2)C1=N | inactive | –
95 | Cc1ccc(C(C(=O)NCC2CCCO2)N(C(=O)c2snc(C(N)=O)c2N)c2ccc(C(C)C)cc2)o1 (stereo not drawn) | 23.1 µM (active) | –
96 | COc1ccc(C)cc1N(C)C(=O)c1c(C)oc2ncnc(N3CCOCC3)c12 | inactive | –
97 | Cc1cc(C)cc(NS(=O)(=O)c2ccc(-c3cc(C)no3)s2)c1 | 2.59 µM (active) | –
98 | CCCCNC(=O)c1ccc(-n2c(=S)[nH]c3ccccc3c2=O)cc1 | inactive | –
99 | COC(=O)[C@@]12C[C@@H](CC(=O)N3CCC(c4ccccc4)CC3)C(=O)N(Cc3ccccc3)C1=CCC(C)(C)C2 | 18.4 µM (active) | –
100 | COc1ccc(-c2nnc(-c3ccc4ccccc4c3)o2)cc1 | inactive | –
101 | COc1ccc(N(C)C(=O)CCS(=O)(=O)c2cccc3nsnc23)cc1 | inactive | –
102 | N#Cc1cccc(CN2CCC(=O)N([C@H](CO)c3ccccc3)CC2)c1 | inactive | –
103 | O=[N+]([O-])c1ccc(N2CCN(c3ccc(F)cc3)CC2)cn1 | inactive | –
